Measurements: ChEMBL document CHEMBL1961873, “Compounds: GSK PKIS; Assays: Nanosyn kinase panel” (2012)

Legend:
[1] = biological target: T1, Serine/threonine-protein kinase Nek9 (Homo sapiens) (UniProt Q8TD19); conditions: at 1 µM;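 further: each value is a mean percent inhibition of NEK9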
T1 sequence (whole entry): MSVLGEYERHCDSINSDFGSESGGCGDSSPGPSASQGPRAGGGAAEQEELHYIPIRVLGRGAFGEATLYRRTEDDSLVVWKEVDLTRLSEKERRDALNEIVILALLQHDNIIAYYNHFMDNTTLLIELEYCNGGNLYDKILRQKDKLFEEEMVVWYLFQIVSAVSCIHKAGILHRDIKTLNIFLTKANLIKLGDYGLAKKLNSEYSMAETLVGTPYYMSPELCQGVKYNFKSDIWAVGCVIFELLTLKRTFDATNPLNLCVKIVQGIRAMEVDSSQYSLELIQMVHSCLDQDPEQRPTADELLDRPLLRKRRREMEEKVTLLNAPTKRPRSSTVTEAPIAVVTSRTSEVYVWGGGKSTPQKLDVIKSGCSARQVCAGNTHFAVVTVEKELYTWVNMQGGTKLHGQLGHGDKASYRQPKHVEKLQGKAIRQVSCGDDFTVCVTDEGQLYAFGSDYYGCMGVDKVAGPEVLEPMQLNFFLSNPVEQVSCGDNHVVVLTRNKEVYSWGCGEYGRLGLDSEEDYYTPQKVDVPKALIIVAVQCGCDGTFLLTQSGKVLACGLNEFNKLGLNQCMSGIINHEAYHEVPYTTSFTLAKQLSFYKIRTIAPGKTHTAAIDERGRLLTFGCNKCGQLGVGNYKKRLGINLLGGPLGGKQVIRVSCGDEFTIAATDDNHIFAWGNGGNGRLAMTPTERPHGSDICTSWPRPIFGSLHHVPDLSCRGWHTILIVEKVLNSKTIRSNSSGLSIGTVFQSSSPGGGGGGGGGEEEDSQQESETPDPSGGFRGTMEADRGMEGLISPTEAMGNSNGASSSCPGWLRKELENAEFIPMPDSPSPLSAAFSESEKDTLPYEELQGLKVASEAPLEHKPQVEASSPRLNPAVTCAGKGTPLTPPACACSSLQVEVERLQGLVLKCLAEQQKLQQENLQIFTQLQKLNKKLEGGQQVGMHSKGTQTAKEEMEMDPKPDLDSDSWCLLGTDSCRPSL

[2] = biological target: Serine/threonine-protein kinase PLK1 (Homo sapiens) (UniProt P53350); conditions: at 0.1 µM
Chain of Serine/threonine-protein kinase PLK1 (Homo sapiens) (P53350 whole entry): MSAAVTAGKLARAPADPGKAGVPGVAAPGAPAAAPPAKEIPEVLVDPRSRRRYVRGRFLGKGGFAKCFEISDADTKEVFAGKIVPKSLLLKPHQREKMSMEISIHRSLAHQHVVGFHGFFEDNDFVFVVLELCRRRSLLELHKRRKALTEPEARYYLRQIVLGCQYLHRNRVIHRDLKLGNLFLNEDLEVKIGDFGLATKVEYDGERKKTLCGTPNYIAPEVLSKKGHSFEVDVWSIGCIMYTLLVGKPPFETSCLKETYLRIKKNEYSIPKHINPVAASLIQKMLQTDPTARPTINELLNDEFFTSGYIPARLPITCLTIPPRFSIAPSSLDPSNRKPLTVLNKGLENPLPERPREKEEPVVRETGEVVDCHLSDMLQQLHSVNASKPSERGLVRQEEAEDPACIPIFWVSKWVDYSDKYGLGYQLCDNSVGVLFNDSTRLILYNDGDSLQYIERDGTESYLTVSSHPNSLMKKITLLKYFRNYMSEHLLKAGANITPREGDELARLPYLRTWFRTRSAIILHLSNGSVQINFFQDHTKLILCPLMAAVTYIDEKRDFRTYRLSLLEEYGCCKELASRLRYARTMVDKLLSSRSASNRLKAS

[3] = biological target: Serine/threonine-protein kinase PLK1 (Homo sapiens) (UniProt P53350); conditions: at 1 µM
[4] = biological target: T2, Dual specificity protein kinase TTK (Homo sapiens) (UniProt P33981); conditions: at 0.1 µM
T2 sequence (whole entry): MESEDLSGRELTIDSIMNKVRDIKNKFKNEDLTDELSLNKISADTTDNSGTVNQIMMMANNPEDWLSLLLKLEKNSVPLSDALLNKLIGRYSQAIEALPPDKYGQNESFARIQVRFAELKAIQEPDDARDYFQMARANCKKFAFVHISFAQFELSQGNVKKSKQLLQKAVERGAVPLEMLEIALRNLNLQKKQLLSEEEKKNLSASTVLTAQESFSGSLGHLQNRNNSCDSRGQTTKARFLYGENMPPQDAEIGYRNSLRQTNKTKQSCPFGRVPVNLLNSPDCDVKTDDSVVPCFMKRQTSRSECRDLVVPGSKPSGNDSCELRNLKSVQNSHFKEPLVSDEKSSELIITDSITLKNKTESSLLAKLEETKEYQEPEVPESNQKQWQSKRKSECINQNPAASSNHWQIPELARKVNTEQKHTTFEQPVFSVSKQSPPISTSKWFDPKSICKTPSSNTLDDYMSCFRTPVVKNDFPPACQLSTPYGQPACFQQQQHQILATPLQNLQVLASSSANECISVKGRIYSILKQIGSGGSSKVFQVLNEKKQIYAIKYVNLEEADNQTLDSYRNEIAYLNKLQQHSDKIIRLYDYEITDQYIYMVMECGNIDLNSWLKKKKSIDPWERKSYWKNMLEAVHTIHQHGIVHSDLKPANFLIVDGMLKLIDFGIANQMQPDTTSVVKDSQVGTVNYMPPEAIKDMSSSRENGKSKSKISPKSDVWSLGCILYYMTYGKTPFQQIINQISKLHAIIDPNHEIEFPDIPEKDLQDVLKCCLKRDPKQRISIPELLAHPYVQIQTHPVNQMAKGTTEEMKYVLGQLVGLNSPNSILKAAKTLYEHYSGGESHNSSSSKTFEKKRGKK

[5] = tested on: T3, Receptor-type tyrosine-protein kinase FLT3 (Homo sapiens), P36888 [D835Y]; conditions: at 1 µM
T3 sequence (whole entry): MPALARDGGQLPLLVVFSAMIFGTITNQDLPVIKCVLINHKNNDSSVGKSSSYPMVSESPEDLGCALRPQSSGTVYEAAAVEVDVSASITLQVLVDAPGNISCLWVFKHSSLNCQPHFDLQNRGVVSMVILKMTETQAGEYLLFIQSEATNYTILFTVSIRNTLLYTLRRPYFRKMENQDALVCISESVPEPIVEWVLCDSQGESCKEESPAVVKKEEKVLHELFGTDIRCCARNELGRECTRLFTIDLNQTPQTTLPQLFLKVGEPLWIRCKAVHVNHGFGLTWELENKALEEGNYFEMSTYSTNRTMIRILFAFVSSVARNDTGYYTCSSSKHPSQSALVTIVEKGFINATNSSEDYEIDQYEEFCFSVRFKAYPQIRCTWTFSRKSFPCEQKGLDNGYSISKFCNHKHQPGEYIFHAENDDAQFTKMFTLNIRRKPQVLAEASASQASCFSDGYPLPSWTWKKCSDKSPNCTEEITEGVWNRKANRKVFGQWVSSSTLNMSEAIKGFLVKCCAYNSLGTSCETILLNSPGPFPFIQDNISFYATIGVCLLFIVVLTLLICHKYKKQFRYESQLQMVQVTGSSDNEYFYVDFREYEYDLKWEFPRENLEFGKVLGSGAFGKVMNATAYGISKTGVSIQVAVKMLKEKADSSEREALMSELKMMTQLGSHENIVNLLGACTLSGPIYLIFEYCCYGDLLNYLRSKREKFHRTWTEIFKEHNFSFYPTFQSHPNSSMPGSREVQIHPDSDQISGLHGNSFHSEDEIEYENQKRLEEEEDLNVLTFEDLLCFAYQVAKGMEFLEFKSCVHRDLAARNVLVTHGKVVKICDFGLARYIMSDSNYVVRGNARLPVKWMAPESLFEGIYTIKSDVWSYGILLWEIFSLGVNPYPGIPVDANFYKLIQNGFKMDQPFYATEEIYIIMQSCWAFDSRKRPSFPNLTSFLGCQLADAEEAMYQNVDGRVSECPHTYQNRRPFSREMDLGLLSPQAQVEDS

[6] = biological target: Vascular endothelial growth factor receptor 3 (Homo sapiens) (UniProt P35916); conditions: at 0.1 µM
Chain of Vascular endothelial growth factor receptor 3 (Homo sapiens) (P35916 whole entry): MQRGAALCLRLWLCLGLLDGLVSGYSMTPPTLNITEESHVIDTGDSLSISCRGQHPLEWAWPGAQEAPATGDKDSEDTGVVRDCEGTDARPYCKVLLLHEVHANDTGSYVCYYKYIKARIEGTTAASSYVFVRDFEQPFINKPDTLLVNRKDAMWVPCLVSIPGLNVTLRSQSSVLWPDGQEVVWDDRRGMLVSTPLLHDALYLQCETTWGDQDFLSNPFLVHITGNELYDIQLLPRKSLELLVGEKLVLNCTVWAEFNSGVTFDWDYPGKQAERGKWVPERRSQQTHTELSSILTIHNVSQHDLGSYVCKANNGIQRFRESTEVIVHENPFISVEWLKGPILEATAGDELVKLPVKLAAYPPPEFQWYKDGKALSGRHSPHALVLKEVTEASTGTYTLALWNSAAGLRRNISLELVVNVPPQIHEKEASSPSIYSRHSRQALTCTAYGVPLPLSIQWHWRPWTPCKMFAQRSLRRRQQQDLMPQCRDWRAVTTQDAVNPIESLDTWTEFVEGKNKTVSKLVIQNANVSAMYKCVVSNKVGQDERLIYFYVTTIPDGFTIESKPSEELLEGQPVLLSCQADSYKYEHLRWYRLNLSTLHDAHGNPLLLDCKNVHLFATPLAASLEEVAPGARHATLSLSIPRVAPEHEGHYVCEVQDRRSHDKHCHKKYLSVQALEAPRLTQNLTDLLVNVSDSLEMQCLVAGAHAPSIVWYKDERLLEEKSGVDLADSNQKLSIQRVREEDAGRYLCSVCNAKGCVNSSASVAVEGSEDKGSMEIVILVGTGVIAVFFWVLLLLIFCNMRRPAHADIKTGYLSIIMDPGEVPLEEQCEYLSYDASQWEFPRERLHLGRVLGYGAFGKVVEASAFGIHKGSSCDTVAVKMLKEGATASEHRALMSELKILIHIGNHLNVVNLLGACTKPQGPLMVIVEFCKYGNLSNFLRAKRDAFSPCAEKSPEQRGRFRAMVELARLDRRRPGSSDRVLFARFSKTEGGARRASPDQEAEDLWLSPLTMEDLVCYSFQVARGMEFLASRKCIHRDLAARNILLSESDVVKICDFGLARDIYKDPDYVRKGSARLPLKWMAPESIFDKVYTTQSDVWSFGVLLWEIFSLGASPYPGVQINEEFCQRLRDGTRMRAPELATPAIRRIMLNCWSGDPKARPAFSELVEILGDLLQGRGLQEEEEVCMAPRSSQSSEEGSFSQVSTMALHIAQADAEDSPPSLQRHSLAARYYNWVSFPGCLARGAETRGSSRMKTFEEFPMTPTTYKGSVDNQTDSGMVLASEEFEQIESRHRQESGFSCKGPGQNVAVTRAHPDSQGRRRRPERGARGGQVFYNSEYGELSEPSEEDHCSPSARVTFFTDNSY

[7] = biological target: Vascular endothelial growth factor receptor 3 (Homo sapiens) (UniProt P35916); conditions: at 1 µM
[8] = biological target: Macrophage colony-stimulating factor 1 receptor (Homo sapiens) (UniProt P07333); conditions: at 0.1 µM
Chain of Macrophage colony-stimulating factor 1 receptor (Homo sapiens) (P07333 whole entry): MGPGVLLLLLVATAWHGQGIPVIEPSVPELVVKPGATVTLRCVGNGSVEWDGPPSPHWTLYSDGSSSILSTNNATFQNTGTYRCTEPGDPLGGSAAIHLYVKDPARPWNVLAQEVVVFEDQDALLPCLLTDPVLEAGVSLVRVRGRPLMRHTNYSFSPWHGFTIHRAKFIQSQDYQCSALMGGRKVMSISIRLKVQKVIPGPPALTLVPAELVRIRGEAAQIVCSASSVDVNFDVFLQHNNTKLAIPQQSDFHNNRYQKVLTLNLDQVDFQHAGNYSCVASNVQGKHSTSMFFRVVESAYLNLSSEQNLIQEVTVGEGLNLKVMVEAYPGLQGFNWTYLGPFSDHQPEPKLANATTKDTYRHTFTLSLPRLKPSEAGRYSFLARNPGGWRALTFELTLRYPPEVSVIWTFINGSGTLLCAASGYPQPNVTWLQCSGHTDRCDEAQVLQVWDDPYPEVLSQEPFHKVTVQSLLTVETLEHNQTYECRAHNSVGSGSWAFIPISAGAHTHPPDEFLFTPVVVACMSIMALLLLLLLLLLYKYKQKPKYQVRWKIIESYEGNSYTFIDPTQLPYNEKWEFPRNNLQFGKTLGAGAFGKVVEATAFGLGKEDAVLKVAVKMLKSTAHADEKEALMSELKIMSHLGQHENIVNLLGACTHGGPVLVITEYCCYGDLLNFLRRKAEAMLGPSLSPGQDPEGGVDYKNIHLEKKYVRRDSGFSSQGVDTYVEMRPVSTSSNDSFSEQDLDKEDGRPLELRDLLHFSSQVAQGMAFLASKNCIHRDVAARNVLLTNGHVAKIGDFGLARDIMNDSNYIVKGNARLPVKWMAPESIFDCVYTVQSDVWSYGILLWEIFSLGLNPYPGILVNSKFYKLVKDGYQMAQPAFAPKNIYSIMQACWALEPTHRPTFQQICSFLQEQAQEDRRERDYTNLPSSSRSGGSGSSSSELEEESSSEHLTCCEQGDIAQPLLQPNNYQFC

[9] = biological target: Macrophage colony-stimulating factor 1 receptor (Homo sapiens) (UniProt P07333); conditions: at 1 µM
[10] = biological target: Tyrosine-protein kinase Fyn (Homo sapiens) (UniProt P06241); conditions: at 0.1 µM
Chain of Tyrosine-protein kinase Fyn (Homo sapiens) (P06241 2-537 limits assumed): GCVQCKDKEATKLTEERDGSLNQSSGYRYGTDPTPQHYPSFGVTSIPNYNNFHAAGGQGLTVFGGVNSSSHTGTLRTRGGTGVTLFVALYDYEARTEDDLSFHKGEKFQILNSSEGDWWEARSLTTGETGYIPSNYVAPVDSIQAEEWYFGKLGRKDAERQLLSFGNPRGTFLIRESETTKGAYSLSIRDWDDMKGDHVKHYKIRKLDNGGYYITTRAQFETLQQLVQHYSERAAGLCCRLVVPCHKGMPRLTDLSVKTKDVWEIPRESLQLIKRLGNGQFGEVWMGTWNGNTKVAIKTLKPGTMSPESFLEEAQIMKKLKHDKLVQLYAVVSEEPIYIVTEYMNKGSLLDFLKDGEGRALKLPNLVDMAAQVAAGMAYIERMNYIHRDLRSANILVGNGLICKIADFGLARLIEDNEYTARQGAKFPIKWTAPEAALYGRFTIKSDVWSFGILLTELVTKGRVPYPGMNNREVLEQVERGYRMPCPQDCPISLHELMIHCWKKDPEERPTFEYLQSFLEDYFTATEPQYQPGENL

Row | SMILES | inhibition [1] | inhibition [2] | inhibition [3] | inhibition [4] | inhibition [5] | inhibition [6] | inhibition [7] | inhibition [8] | inhibition [9] | inhibition [10]
1 | Nc1ccc(C#Cc2cncnc2Nc2ccc(OCc3cccc(F)c3)c(Cl)c2)cc1 | 6.07% | 0.94% | -0.53% | 4.2% | -6.67% | 1.01% | 1.86% | 0.06% | 3.9% | 1.67%
2 | COc1ccc(-c2nn3ncccc3c2-c2ccnc(Nc3cccc(C(F)(F)F)c3)n2)cc1 | 3.9% | 1.94% | 0.44% | 5.91% | -4.73% | 1.62% | 10.2% | 2.47% | 19.4% | 1.38%
3 | O=C1Nc2ccc(-c3cccnc3)cc2C1=Cc1cc(Br)c(O)c(Br)c1 | 0.27% | 3.43% | 7.7% | 6.45% | 13.7% | 2.46% | 4.42% | 4.24% | 7.78% | 2.17%
4 | COC(=O)c1cncc(/C=C/c2c(C)cc(O)cc2C)c1 | 3.89% | 1.89% | 1.85% | 6.05% | 1.33% | 4.3% | 2.63% | 6.96% | 37.7% | 3.73%
5 | CC(C)c1ccc2c(c1)NC(=O)/C2=N/Nc1ccc(S(N)(=O)=O)cc1 | 4.79% | 2.6% | 1.38% | 2.93% | 3.33% | 1.38% | 5.37% | 5.18% | 34.6% | 2.02%
6 | C[C@@H](Oc1cc(-n2cnc3ccc(OCC4CCN(C)CC4)cc32)sc1C(N)=O)c1ccccc1C(F)(F)F | 102% | 91.6% | 94.3% | 1.25% | 20.9% | 1.45% | 18.6% | -4.84% | 8.46% | 2.33%
7 | Cc1ccc(Nc2ccnc(Nc3cccc(C(N)=O)c3)n2)cc1O | 10.2% | 3.22% | 6.17% | 5.91% | 86.1% | 64% | 95% | 12.7% | 49.9% | 77.2%
8 | COc1cc(Nc2nccc(-c3cnn4ncccc34)n2)cc(OC)c1 | 69.9% | 6.63% | 36.9% | 7.15% | 77.3% | 10.4% | 45.4% | 68.2% | 94.2% | 7.87%
9 | Oc1cccc(-c2nc(-c3ccccc3)[nH]c2-c2ccncc2)c1 | 6.73% | 4.15% | 1.85% | 3.33% | 22.4% | 7.41% | 30.4% | 1.63% | 5.02% | 3.67%
10 | N#Cc1cccc(Nc2nccc(-c3cnn4ncccc34)n2)c1 | 15.6% | 3.24% | 9.23% | 11.2% | 53.4% | 5.06% | 22.3% | 34.4% | 79.4% | 6.76%
11 | NC(=O)c1sc(-n2cnc3ccccc32)cc1OCc1ccccc1Br | 23.5% | 78.3% | 95.3% | 10.6% | -5.34% | 2.98% | 4.24% | -0.73% | 7.89% | 3.58%
12 | Cc1ccc2c(c1)/C(=N/Nc1ccc(S(N)(=O)=O)cc1)C(=O)N2 | 4.02% | 0.67% | 1.12% | 7.53% | 10.8% | 2.09% | 14.6% | 2.64% | 16.7% | 1.22%
13 | Cc1cc(O)cc(C)c1/C=C/c1cncc(C(=O)N(C)C)c1 | 4.45% | 5.15% | 3.62% | 1.2% | 5.04% | 4.71% | 3.92% | 1.52% | 5.32% | 3.23%
14 | NC(=O)c1cccc(Nc2nccc(Nc3cccc(F)c3)n2)c1 | 11% | 2.05% | 6.07% | 2.31% | 21.2% | 1.81% | 30.6% | 22.1% | 62.5% | 7.98%
15 | CN(C)C(=O)O[C@@H]1CN[C@@H](C#Cc2cc3ncnc(Nc4ccc(OCc5cccc(F)c5)c(Cl)c4)c3s2)C1 | 5.37% | 4.55% | 3.19% | 1.31% | -2.2% | -0.2% | 0.49% | -1.87% | 2.32% | 1.01%
16 | COc1cc2ncnc(Nc3ccc(C)c(O)c3)c2cc1OC | 11.6% | 2.93% | 2.77% | 9.85% | 2.41% | 97.5% | 107% | 4.29% | 6.14% | 12.8%
17 | NS(=O)(=O)c1ccc(-c2cc3ccncc3cc2OCc2ccccc2)cc1 | 7.84% | 2.8% | 1.7% | 9.2% | 1.86% | -1.68% | 1.58% | -0.56% | 1.76% | 1.04%
18 | CN(C)CCCn1c(-c2nonc2N)nc2cnccc21 | 12.3% | 3.73% | 4.15% | 8.12% | -1.23% | 15.4% | 15.3% | 2.34% | 1.06% | 2.62%
19 | COc1cc2ncnc(Nc3ccc4c(cnn4Cc4ccccc4)c3)c2cc1OC | 8.26% | 3.61% | 3.2% | 10.4% | 2.33% | 4.91% | 15% | -1.86% | 3.16% | 7.78%
20 | CN(c1ccc(NC(=O)Nc2ccc(OC(F)(F)F)cc2)cc1)c1ccnc(Nc2cccc(S(N)(=O)=O)c2)n1 | 17.1% | 2.14% | -0.02% | 4.18% | 43.2% | 37.5% | 90.1% | 42.6% | 86.1% | 8.93%
